This passage reports inhibition results from PubChem BioAssay AID612 (The Scripps Research Institute Molecular Screening Center, 2007).

Out of some 62,000 compounds screened, about 420 (0.68%) were called active. The full list was thinned out, with actives kept by preference. Values without a mark were called inactive.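 The calls were made as follows: active = inhibition above the mean of all tested compounds plus 3 SD (cut at about 43% in these data); inactive = the rest.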

The experiment deals with 5-hydroxytryptamine receptor 1A (Homo sapiens) (UniProt P08908). Kind of experiment: blockade of serotonin HTR1A receptor – cell-based, CHO, Ga15 NFAT-bla reporter, primary screen (AID 612).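 Also: receptor stimulated by 5-CT agonist at 100 nM near EC80; beta-lactamase reporter measured by ratiometric fluorescence of a cleavable substrate.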 As to conditions: CHO 5-HT1a Ga15 NFAT-bla reporter, antagonist mode; at 10 µM; hits give high values.
5-hydroxytryptamine receptor 1A (Homo sapiens), sequence (P08908 whole entry, looked up): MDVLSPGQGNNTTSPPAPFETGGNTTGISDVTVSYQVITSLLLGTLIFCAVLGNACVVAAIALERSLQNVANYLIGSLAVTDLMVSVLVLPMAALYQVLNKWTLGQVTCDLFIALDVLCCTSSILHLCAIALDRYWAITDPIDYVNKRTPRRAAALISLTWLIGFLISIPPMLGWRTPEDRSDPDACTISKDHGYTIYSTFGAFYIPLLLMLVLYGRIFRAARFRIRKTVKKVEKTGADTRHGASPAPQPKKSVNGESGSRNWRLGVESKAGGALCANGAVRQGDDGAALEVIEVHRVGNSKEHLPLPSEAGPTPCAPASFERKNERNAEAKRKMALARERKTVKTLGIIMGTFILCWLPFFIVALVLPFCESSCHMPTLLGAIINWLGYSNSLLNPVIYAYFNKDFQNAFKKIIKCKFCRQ
On to `CCOC(=O)C1CCCN(C(=O)CN(c2ccc(OC)cc2)S(=O)(=O)c2c(C)noc2C)C1` (stereo not drawn), for which the inhibition is -9.3%.

In the case of `COc1ccc(N2CCN(C3CC(=O)N(c4ccc5c(c4)OCCO5)C3=O)CC2)cc1` (stereo not drawn), the inhibition was -12.3%.

With `S=C1SCN(CCN2CCOCC2)CN1Cc1ccccc1`, the inhibition was -2.1%.

With `Cc1ccc2nc(NC(=O)C3CCN(S(=O)(=O)c4ccc5c(c4)oc(=O)n5C)CC3)sc2c1`, the inhibition was 1.8%.

As for `O=S(=O)(Nc1ccccc1N1CCOCC1)c1ccc(Cl)s1`, the inhibition was 4.3%.

For the compound `CC1Cc2ccccc2N1C(=O)CSc1nnc(-c2ccc(S(=O)(=O)N3CCCCC3)cc2)o1` (stereo not drawn), the inhibition was 1.4%.

Regarding `CSc1cccc(NC(=O)CSc2ccccc2)c1`, the inhibition was -10.6%.

In the case of `COC(=O)N1CN(C(=O)OC)CN(C(=O)OC)C1`, the inhibition is -7%.

For the compound `COc1ccc(C)c(Cn2c(-c3nonc3N)nc3ccccc32)c1`, the inhibition is 38.7%.

Take `COc1ccc(OC)c(C(c2nnnn2C(C)(C)C)N2CCc3ccccc3C2)c1` (stereo not drawn): the inhibition is 48.2% (active).

For `CCOc1cc(-c2noc(CCC(=O)N3CCOCC3)n2)ccc1OC`, the inhibition is -10.7%.

For `O=C(O)CCN1C(=O)CC2(CCCCC2)C1=O`, the inhibition is 6.3%.

With `CCOC(=O)c1cnc(-n2nc(C)cc2C)nc1Nc1cccc(C(C)=O)c1`, the inhibition is 12.1%.

In the case of `Cc1ccnc(SCCn2c(Br)nc3c2c(=O)[nH]c(=O)n3C)n1`, the inhibition was -4.8%.

With `O=S(=O)(NCc1ccccc1Cl)c1cnc[nH]1`, the inhibition is -4.7%.

Regarding `Cc1oc2nc(SCC(=O)NCc3cccnc3)nc(N)c2c1C`, the inhibition is 5.1%.

Regarding `O=C(C1=C(O)C(=O)N(c2ncccn2)C1c1cccs1)c1ccco1` (stereo not drawn), the inhibition is 11.8%.

In the case of `O=C(Nc1cc(C(F)(F)F)ccc1Cl)c1cc(C2CC2)on1`, the inhibition is 2.5%.

`CC(c1cccnc1)N(CCN(C)C)C(=O)Nc1ccc(Cl)c(Cl)c1` (stereo not drawn): the inhibition was 3.9%.

Consider `Cc1noc(C)c1S(=O)(=O)N(CC(=O)Nc1ccc2c(c1)OCCO2)c1ccc(C(C)C)cc1`, for which the inhibition was 2%.

For `Fc1ccc2nc(Nc3nc4c(s3)CCCC4)sc2c1`, the inhibition is 16.8%.

Take `COc1ccc(CCN(C)C(=O)C2CCCN(Cc3ccc(OC)c(OC)c3)C2)cc1OC` (stereo not drawn): the inhibition is 14.7%.

Take `CCCc1nc(SCC(=O)Nc2ccccc2OC)c2c(=O)n(C)c(=O)n(C)c2n1`: the inhibition is 10.8%.

Take `c1csc(-c2nc(-c3ccncc3)no2)c1`: the inhibition was -12.8%.

As for `CC(C)CCNC(=O)CN(C(=O)Cn1nnc(-c2ccc(F)cc2)n1)C1CCCC1`, the inhibition is 9.5%.

As to `Cc1cc(NC(=O)CCC(=O)N(c2cccc(F)c2)C(C(=O)NC2CCCC2)c2ccncc2)no1` (stereo not drawn), the inhibition is -3.5%.

As for `O=C(/C(=N\O)n1cncn1)c1ccc(Br)cc1Br`, the inhibition is -1.8%.

`CC1CCCC(C)N1CCCNC(=O)c1cc2c(=O)n(C)c3ccccc3c2n1C` (stereo not drawn): the inhibition was 1.7%.

Consider `c1csc(CN2CCN(Cc3cccs3)C2c2cccs2)c1`, for which the inhibition was 78.7% (active).

In the case of `COc1nc(NCc2ccc(Cl)cc2)nc(OC)n1`, the inhibition is -1.3%.

As for `Cc1ccc(C(=O)NC2CCN(C(=O)N3CCOCC3)CC2)cc1`, the inhibition is -11.8%.

Regarding `Cc1ccc(NC(=O)Cn2nc(C)c3ccccc3c2=O)c(C)c1`, the inhibition was 2.8%.

As to `O=C(CC(NS(=O)(=O)c1ccc(Cl)cc1)c1ccco1)NC1CCCC1` (stereo not drawn), the inhibition was 7.3%.

With `Cc1ccc(CNC(=O)CCCNC(=O)c2ccc(Cl)cc2)n1C`, the inhibition was -4.8%.

With `Cc1cc(C(=O)Nc2c(C)n(C)n(-c3ccccc3)c2=O)cs1`, the inhibition was 5.4%.

On to `O=C(CSc1nnc(Cn2cnc3ccccc32)o1)c1ccccc1`, for which the inhibition is -8.1%.

In the case of `COC(=O)c1ccc(NC(=O)CSc2nnc(Cc3cccn3C)n2-c2ccc(F)cc2)cc1`, the inhibition is 3.3%.

As for `CCCOc1ccccc1C1CC(=O)Nc2cc3c(cc21)OCO3` (stereo not drawn), the inhibition was 54.2% (active).

For the compound `COc1ccccc1N1CCN(C(=O)CN(Cc2ccc(Cl)cc2)S(C)(=O)=O)CC1`, the inhibition is 17.7%.

Regarding `O=S(=O)(NCc1ccccn1)c1ccc(F)cc1`, the inhibition is -4.1%.

Consider `CCCCOc1ccc(C(C)(O)CCN2CCOCC2)cc1` (stereo not drawn), for which the inhibition is 8.9%.

In the case of `O=C(CSCc1cccs1)N1CCCC1`, the inhibition was -5.9%.

Take `O=C(Nc1ccc(-c2nnc(-c3ccccc3)o2)cc1)C1CCCO1` (stereo not drawn): the inhibition is 9.7%.

As to `CCOC(=O)CSc1nc2c(sc(=S)n2CCc2ccccc2)c(=O)n1Cc1ccco1`, the inhibition was 58.2% (active).

As for `CCC1C(C#N)=C(SC)NC2=C1C(=O)CC(C)(C)C2` (stereo not drawn), the inhibition was 0.2%.

On to `Cn1c(C(=O)NCCc2ccsc2)cc2c(=O)n(C)c3ccccc3c21`, for which the inhibition was -3.6%.

`CN1C(=O)c2ccccc2C(C(=O)NCCCN2CCCC2)C1c1c[nH]c2ccccc12` (stereo not drawn): the inhibition was -6.4%.

Take `CCOC(=O)c1ccc(NC(=O)CSc2ncccn2)cc1`: the inhibition was -16.8%.

In the case of `COc1cc(Cl)c(S(=O)(=O)n2cnc(C)c2)cc1Cl`, the inhibition is -7.5%.

As for `COc1ccc(NC(C)=O)cc1NC(=O)CN1CCN(c2ccccn2)CC1`, the inhibition is -0.2%.

In the case of `CS(=O)(=O)c1ccc2nc(NC(=O)C3C4C=CC(C4)C3C(=O)O)sc2c1` (stereo not drawn), the inhibition is -0.7%.

For `O=S(=O)(Nc1nccs1)c1ccc2c(c1)OCCO2`, the inhibition is -0.3%.

As to `O=S(=O)(c1ccc(Sc2nnc3ccccn23)nc1)N1CCOCC1`, the inhibition was -7.8%.

With `CCOc1ccc(N(CC(=O)NCc2ccc(OC)cc2)S(=O)(=O)c2c(C)noc2C)cc1`, the inhibition was 3.7%.

For `CCCC(=O)Nc1c(O)c2ccccc2[nH]c1=O`, the inhibition is 0.3%.

Take `COc1ccc2c(c1)CCc1c(C(=O)N3CCc4ccccc4C3)noc1-2`: the inhibition was -3.2%.

For the compound `O=C(CCn1c(=O)[nH]c2ccccc2c1=O)NCCCN1CCN(c2cccc(Cl)c2)CC1`, the inhibition was 37.1%.

On to `N#Cc1ccc(COC(=O)Cn2nnc(-c3ccccc3)n2)cc1`, for which the inhibition was 7.6%.

For `Cc1ccccc1Nc1nc(N)nc(CN2CCN(c3ccccn3)CC2)n1`, the inhibition is 2%.

Turning to `CC1CSc2nnc(CCc3ccccc3)n21` (stereo not drawn), the inhibition was 5.7%.

On to `Cc1cnc(NC(=O)CSc2nnc(-c3ccc(Cl)cc3Cl)n2N)s1`, for which the inhibition is -1.4%.

Consider `COc1ccccc1-c1nc(C(F)(F)F)c(OC)o1`, for which the inhibition is 3.7%.

Turning to `COc1ccc(-c2cc(C(F)(F)F)nc(S(C)(=O)=O)n2)cc1OC`, the inhibition was 78.1% (active).

What is called inhibition is the relative decrease from the control value, in per cent.
